HTR5A inv ctr = counter-screen for OPRM1-OPRD1 inverse agonists: human HTR5A inverse agonism; P47898; HTR5A cell line, luminescence; inhibition, % at 9.3 µM; actives 0.083% (n = 340,000); in the data active = inhibition mostly above about 23%, no sharp cut-off; inactive = mostly below about 18%;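 also: 0% = cells with DMSO and 100% = no-cell wells with DMSO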
Target sequence (P47898 whole entry, looked up): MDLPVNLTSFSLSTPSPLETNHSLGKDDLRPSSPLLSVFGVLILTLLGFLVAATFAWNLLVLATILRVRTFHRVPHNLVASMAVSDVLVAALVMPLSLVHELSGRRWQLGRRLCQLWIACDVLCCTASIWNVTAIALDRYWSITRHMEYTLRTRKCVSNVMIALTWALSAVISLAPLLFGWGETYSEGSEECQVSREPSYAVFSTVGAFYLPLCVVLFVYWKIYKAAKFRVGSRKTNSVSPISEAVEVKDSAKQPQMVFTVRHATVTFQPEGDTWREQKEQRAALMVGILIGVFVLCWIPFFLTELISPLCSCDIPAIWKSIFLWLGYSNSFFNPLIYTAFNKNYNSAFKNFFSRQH
NALP1 inh = blocks the NALP1 inflammasome reconstituted in yeast. S. cerevisiae NALP1/ASC/caspase-1 growth, X-gal OD620, 72 h. inhibition, % at 10 µM. actives 0.61% (n = 280,000); in the data active = inhibition mostly above about 24%, no sharp cut-off; inactive = mostly below about 32%
HTR5A ag = HTR5A agonism, opioid heterodimer counter-screen. P47898. HTR5A agonist assay, luminescence, cell-based. activation, % at 9.3 µM. actives 0.61% (n = 340,000). AID 504692; in the data active = activation mostly above about 9.5%, no sharp cut-off; inactive = mostly below about 7.6%;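 also: 0% = cells with vehicle only and 100% = reference agonist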
OPRM1-OPRD1 ag = OPRM1-OPRD1 heterodimerization agonism. P35372+P41143. cells, luminescence. activation, % at 9.3 µM. actives 0.3% (n = 340,000). AID 504326; in the data active = activation above about 18%;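 also: 0% = vehicle-treated cells and 100% = reference agonist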
MOR-DOR inv ag-1 = mu-delta opioid heterodimer inverse agonism. P35372+P41143. cell-based MOR-DOR heterodimer luminescence. inhibition, % at 9.3 µM. actives 0.21% (n = 340,000); in the data active = inhibition above about 22%, passing the limit was not always enough;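 also: 0% = cells with DMSO and 100% = wells without cells with DMSO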
PolyA inhibitor = yeast polyadenylation inhibition. actives 0.02% (n = 300,000). activity score, % at 12 µM. AID 1875. S. cerevisiae SKY197-pL101 polyadenylation reporter, beta-gal luminescence; efflux-impaired pdr1/pdr3 knockout yeast; score 100 = 6 SD above DMSO;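 active = lowest replicate activity score at least 50, where 100 means six control SD above control mean; inconclusive = lowest score under 50 but half or more replicates reach 50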;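 also: yeast exposed to compound for 9 h at 30 °C; higher score means more reporter readthrough which indicates perturbed polyadenylation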
MOR-DOR inv ag-2 = inverse agonist of OPRM1-OPRD1 heterodimerization in HTR5A counter-screen | shares compounds with HTR5A inv ctr | U2OS counter-screen cells, complementation luminescence | inhibition, % at 9.3 µM | 190 tested, under 10 active;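 also: 0% = cells with DMSO and 100% = wells without cells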
HTR5A inv confrm = HTR5A (human) inverse agonism, confirmation; shares compounds with HTR5A inv ctr; HTR5A-expressing cells, luminescence; inhibition, % at 9.3 µM; 190 tested, under 10 active; AID 504916;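 also: 0% = cells with DMSO and 100% = no cells with DMSO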
* marks the source's active call; other numbers are inactive results; i = inactive; ? = inconclusive; . = no result shown. In the library only some 1.6% were active in any assay of this set; here they are far more common. Unless noted, no rule for the calls is given here.

SMILES	HTR5A inv ctr	NALP1 inh	HTR5A ag	OPRM1-OPRD1 ag	MOR-DOR inv ag-1	PolyA inhibitor	MOR-DOR inv ag-2	HTR5A inv confrm
CC(=O)c1ccc(OCc2ccccc2)c(C)c1O	28.0*	37.7	-9.5	7.1	-40.8	8.0	-46.7	-1.0
Oc1cccc2ccc(/C=C/c3ccccc3Cl)nc12	62.2*	0.1	-17.0	-1.8	9.2	-8.3	-12.9	47.1*
Cc1ccc(S(=O)(=O)Oc2ccccc2)cc1	3.4	.	-0.9	0.5	-2.7	.	.	.
O=C(NCc1nnc(SCC(=O)N2CCCC2)o1)c1ccccc1	45.5*	19.6	-17.8	-2.9	11.8	0.6	i	-98.7
CCCC(=O)NC(C)c1nc2ccccc2[nH]1 (stereo unspecified)	27.5	16.4	1.0	-2.0	10.8	-5.0	.	.
Cc1ccc2oc(C(=O)Nc3nnc(C)s3)c(C)c2c1	-0.6	-3.4	-0.1	-1.9	10.6	-3.6	.	.
O=C(COC(=O)c1ccccn1)Nc1nc(-c2cccc([N+](=O)[O-])c2)cs1	0.8	.	-0.3	-2.3	12.7	-7.3	.	.
CC(C(=O)N1CCc2ccccc21)N1CCN(S(=O)(=O)c2cccc(C(F)(F)F)c2)CC1 (stereo unspecified)	12.1	.	-4.9	6.5	-27.8	.	.	.
Cn1cnc2c(=O)[nH]cc([N+](=O)[O-])c21	-4.9	6.5	-3.1	-1.9	12.9	-8.7	.	.
Cc1cc(N(CCO)CCO)ccc1N=Nc1cc(F)ccc1F	27.3*	7.8	-9.9	-4.3	21.0	-19.3	-6.2	12.2
COc1cc(C(CCN2CCOCC2)c2c(OC)cc(OC)c3c(-c4ccccc4)cc(=O)oc23)cc(OC)c1OC (stereo unspecified)	16.9*	.	-4.9	-0.2	1.3	.	-6.8	2.2
CN(C)S(=O)(=O)c1ccc(Cl)c(C(=O)OCC(=O)NC(=O)NC2CCCC2)c1	96.2*	.	1.1	2.1	-8.2	.	-16.5	13.6
CCN(CC)c1ccc(/C=N/Nc2ccccc2)c(O)c1	44.6*	13.5	0.5	0.2	-1.2	6.6	-108.4	-20.9
CCOCCc1c(O)nc(SCC(=O)N2CCOCC2)[nH]c1=O	-0.3	4.1	0.1	0.3	-2.4	16.8	.	.
OCCN(CCO)c1ccc(C(c2ccc(Cl)cc2)c2ccc(N(CCO)CCO)cc2Cl)c(Cl)c1	16.1	20.6	1.4	-0.6	3.1	1.7	.	.
CCC1CCCCN1C(=O)COc1ccc(S(=O)(=O)N2CCOCC2)cc1Cl (stereo unspecified)	4.7	.	-1.5	-1.1	4.1	.	.	.
CC(C)(C)C(=O)NC(=S)NNC(=O)C(c1ccccc1)c1ccccc1	44.6*	-4.2	-15.1	-4.3	21.5	-2.3	2.4	23.2
O=C(CCNC(=O)C1CCN(S(=O)(=O)c2ccc(F)cc2)CC1)NCc1ccccc1	25.1	7.1	-0.6	-2.5	13.5	10.0	.	.
N#CCSc1nnc(-c2ccc3c(c2)OCO3)o1	24.8*	14.1	-9.5	-1.8	10.2	1.9	-4.3	0.8
CCOc1cc(/C=C2\CCC/C(=C\c3cc(Cl)c(O)c(OCC)c3)C2=O)cc(Cl)c1O	46.1*	-3.0	-21.0	-2.6	12.9	-15.5	i	-20.1
CC(C)Cn1c(N)c(S(=O)(=O)c2cccs2)c2nc3ccccc3nc21	37.7*	-4.9	-8.1	-2.9	16.5	6.2	-51.8	0.3
O=C(CN1CCN(Cc2cccc(F)c2)CC1)NCc1ccccc1	1.6	-14.3	-0.4	-0.1	0.4	5.0	.	.
CC(=O)N(c1ccc(Cl)cc1)c1cn(C(C)=O)c2ccccc12	-30.9	-2.0	1.8	-0.3	1.7	7.5	.	.
O=C(c1ccccc1)C(CCC(CN1CCOCC1)C(=O)c1ccccc1)CN1CCOCC1 (stereo unspecified)	24.4	-2.6	-5.6	-2.5	10.3	18.6	.	.
CC(NC(=O)CN1C(=O)NC2(CCCCCC2)C1=O)c1ccccc1 (stereo unspecified)	13.6	.	7.3	-3.4	13.2	.	.	.
SMILES	HTR5A inv ctr	NALP1 inh	HTR5A ag	OPRM1-OPRD1 ag	MOR-DOR inv ag-1	PolyA inhibitor	MOR-DOR inv ag-2	HTR5A inv confrm
O=C(CCn1cnnn1)Nc1ccc(Cl)cc1Cl	-10.2	-1.9	3.6	-0.2	1.5	29.3	.	.
O=C1C=CC(=C(c2ccc(O)cc2)c2ccc(O)cc2)C=C1	41.9*	.	-14.7	-5.1	19.1	.	i	-10.4
CC1(C)CC(NC(=O)C2CCC(=O)N(Cc3ccccc3F)C2)CC(C)(C)C1 (stereo unspecified)	-10.9	5.8	1.0	0.1	-0.8	8.6	.	.
CCOC(=O)C1(Cc2cccc(OC)c2)CCN(Cc2cccc(O)c2)CC1	-16.3	0.5	-0.7	0.3	-1.6	-13.6	.	.
O=C(N/N=C/c1ccccc1)C1CCCN1C(=O)c1cc([N+](=O)[O-])cc([N+](=O)[O-])c1 (stereo unspecified)	8.7	2.8	-3.4	4.9	-20.1	.	.	.
O=C(NCc1nnc(SCC(=O)N2CCN(c3ccccc3)CC2)o1)c1ccccc1	3.1	30.2	3.8	-1.9	9.9	8.0	.	.
COc1ccc(NC(=O)c2ccc(NC(=O)c3nc4nccc(C)n4n3)cc2)cc1	36.0*	.	-2.1	-0.7	2.6	.	-9.6	13.2
CCOc1cccc(/C=C/c2ccc3cccc(O)c3n2)c1OC	52.7*	23.3	-14.9	-0.7	3.2	1.4	0.1	-6.7
O=C(CC12CCC(CC1)C2)NCc1ccc2c(c1)OCO2	27.5*	1.2	1.8	1.6	-8.4	4.8	i	6.4
S=c1[nH]cc(-c2ccc(Cl)cc2)n1Cc1ccccc1	30.8*	32.2	-11.3	14.8	-78.5	-10.5	-222.6	-29.8
O=C(NCc1ccco1)c1cnn2c(C(F)F)cc(-c3ccccc3)nc12	-2.9	15.0	-2.8	-1.5	8.3	-5.6	.	.
COc1cccc(CNCc2ccccc2Br)c1OC	35.8*	16.7	-6.1	-0.2	0.9	27.6	-47.9	18.7
CC(NC(=O)c1ccc([N+](=O)[O-])o1)C1CC2CCC1C2 (stereo unspecified)	0.0	.	0.0	6.8	-35.2	.	.	.
CCCOc1ccc2oc(=O)c3c(c2c1)CCCN3C(=O)CN1CCN(C(=O)c2ccco2)CC1	.	1.2	.	.	.	5.6	.	.
Cc1cc(C)nc(N/N=C/c2cc(Br)ccc2O)n1	32.5*	1.2	-11.3	2.0	-11.0	-12.8	22.6	2.7
N#CCCN=C(NS(=O)(=O)c1ccccc1)c1ccccc1	21.9*	2.3	-7.7	-0.2	1.5	6.3	-13.3	-18.3
CCN(CC(=O)Nc1ccc2c(c1)OCCO2)C(=O)c1cc(Cl)nc2ccccc12	33.4*	.	-13.7	-3.5	14.4	.	-32.4	-6.9
CCN(CC)CCOCCOC(=O)C1(c2ccccc2)CCCC1	-5.3	.	1.5	-0.6	3.0	-0.1	.	.
O=C(COc1ccc(Cl)cc1)NCCSCc1cccc(Cl)c1	10.9	11.3	1.4	-1.2	6.7	-26.3	.	.
O=[N+]([O-])c1cccc(C=NNc2ccc3ccccc3n2)c1O	35.3*	.	-9.2	-2.4	10.6	.	13.1	46.8*

Compound activity deposited in PubChem by several laboratories.
